# In publication PMC4336329 (PLoS ONE, 2015):
# Among all 310,000 compounds or so, about 14,000 (4.5%) showed an effect of 50% or more. Effects have a minus sign here. For the sample, strong results were picked, then their nearest neighbours and some compounds at random.
# Molecular target: human ether-à-go-go-related gene (hERG) potassium channel (human, UniProt Q12809)
# Experiment: primary screen, population patch clamp on CHO cells stably expressing hERG; higher = less effect of the substance
# 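Further: peak tail current of the secondary pulse compared with the same well before compound.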
# Sequence of human ether-à-go-go-related gene (hERG) potassium channel (Q12809 whole entry, looked up): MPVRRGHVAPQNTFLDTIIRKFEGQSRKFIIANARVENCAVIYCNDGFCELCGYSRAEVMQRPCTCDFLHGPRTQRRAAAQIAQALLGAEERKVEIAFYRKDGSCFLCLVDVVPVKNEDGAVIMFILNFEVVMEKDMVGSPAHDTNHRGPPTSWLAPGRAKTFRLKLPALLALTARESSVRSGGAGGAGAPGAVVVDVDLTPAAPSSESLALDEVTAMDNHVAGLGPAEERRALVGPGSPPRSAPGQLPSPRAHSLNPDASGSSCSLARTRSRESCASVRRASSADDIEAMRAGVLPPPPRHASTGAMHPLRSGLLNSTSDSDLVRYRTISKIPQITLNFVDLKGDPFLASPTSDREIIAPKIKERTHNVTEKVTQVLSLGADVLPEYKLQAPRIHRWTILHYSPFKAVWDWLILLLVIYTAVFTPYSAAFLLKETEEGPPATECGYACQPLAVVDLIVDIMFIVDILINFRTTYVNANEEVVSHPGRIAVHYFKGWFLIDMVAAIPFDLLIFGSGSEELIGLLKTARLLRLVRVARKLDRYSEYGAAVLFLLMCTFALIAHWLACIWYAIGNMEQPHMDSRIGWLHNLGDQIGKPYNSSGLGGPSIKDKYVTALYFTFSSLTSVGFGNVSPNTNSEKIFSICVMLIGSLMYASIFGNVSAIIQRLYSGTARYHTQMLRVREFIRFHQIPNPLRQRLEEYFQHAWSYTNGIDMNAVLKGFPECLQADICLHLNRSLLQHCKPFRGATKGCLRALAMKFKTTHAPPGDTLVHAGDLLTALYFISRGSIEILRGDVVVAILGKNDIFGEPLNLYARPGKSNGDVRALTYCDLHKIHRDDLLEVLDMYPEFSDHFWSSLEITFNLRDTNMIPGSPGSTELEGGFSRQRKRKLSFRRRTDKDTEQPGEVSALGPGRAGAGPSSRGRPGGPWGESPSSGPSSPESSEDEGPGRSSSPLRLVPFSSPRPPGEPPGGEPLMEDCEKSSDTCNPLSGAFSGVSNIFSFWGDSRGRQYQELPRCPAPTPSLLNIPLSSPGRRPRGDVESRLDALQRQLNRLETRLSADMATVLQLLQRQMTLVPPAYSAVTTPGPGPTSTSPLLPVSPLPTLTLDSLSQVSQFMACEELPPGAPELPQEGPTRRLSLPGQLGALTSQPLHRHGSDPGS
row,SMILES,"hERG current change (%, negative = inhibition) at 10uM [%]"
1,CCN1CCN(c2ccc(S(=O)(=O)N3CCCC3)cn2)CC1,16.2
2,O=C(Nc1nnc(SCC(=O)N2CCCCC2)s1)c1cccs1,4.86
3,CCC1CCCCN1C/C=C/c1ccccc1[N+](=O)[O-] (centres unmarked),-60.2
4,COc1ccc(NC(=S)NCCN2CCC(C)CC2)cc1,-46
5,COC(=O)c1cc(C(=O)N2CCOCC2)cc([N+](=O)[O-])c1,21.7
6,Cc1ccccc1OCCC(=O)N(Cc1ccccc1)c1c(N)n(Cc2ccccc2)c(=O)[nH]c1=O,-7.3
7,O=C(Nc1nccs1)C1CCCCN1S(=O)(=O)c1ccccc1 (centres unmarked),4.8
8,Cc1ccc(C(=O)OCCc2sc[n+](Cc3ccccc3)c2C)cc1.[Cl-],-70.1
9,COc1cc(CNCc2ccncc2)cc(Br)c1OCc1ccccc1F.Cl,-43.3
10,CCOCCCNCc1ccc(OCc2ccc(F)cc2)c(OC)c1.Cl,-33.6
11,COc1ccc(S(=O)(=O)C(C#N)c2nc3ccccc3nc2N2CCC(C)CC2)cc1 (centres unmarked),18.6
12,CSc1cccc(CN2CCC(CO)(Cc3cccc(C(F)(F)F)c3)CC2)c1,-64.4
13,CSc1ccc(CN2CCN(S(=O)(=O)Cc3ccccc3)CC2)cc1,1.28
14,COc1cc(OC)cc(-c2cc3nc(C)c(CCC(=O)NC(C)CCc4ccco4)c(C)n3n2)c1 (centres unmarked),-58.4
15,Cl.Fc1ccc(Cn2nnnc2C(c2ccc(Cl)cc2)N2CCSCC2)cc1 (centres unmarked),-1.72
16,Cc1nnc(SCC(=O)c2ccc(Cl)cc2)s1,-9.82
17,COc1cccc(CN2CCC(n3nccc3NC(=O)CCCc3ccccc3)CC2)c1,-71.3
18,Cc1nn(S(=O)(=O)c2ccc(Cl)cc2)c(C)c1S(=O)(=O)N1CCOCC1,20.9
19,CCn1c(=O)c2ccccc2n(Cc2cccc([N+](=O)[O-])c2)c1=O,15.3
20,Cc1ccc(C(=O)N/C(=C\c2ccco2)C(=O)N2CCOCC2)cc1C,11
21,CSc1ccc(CN2CCCCCC2)cc1,-35
22,CCOC(=O)N1CCC(NC(=O)CN(c2ccc(C(C)C)cc2)S(=O)(=O)c2c(C)nn(C)c2C)CC1,-10.3
23,Cc1c(C(=O)N(Cc2cccs2)C2CCS(=O)(=O)C2)oc2ccccc12 (centres unmarked),-50.2

row,SMILES,"hERG current change (%, negative = inhibition) at 10uM [%]"
1,CCCC(O)(CCC)C(=O)NNc1ccccc1,12.4
2,Cc1nc2nc(C)c(CCC(=O)N3CCN(c4ccccc4)CC3)c(C)n2n1,-56.2
3,CCCCCN(C(=O)CCC(=O)OCC(=O)c1ccc(CCC)cc1)c1c(N)n(CCCC)c(=O)[nH]c1=O,-61.5
4,Cc1ccccc1N1CCN(C2CCCN(C(=O)c3ccc(Cl)s3)C2)CC1 (centres unmarked),-46.8
5,O=C(O)C(=O)O.O=C(c1ccccc1F)N1CCN(Cc2ccc3c(c2)OCO3)CC1,6.48
6,OCCC1CN(Cc2cccn2-c2cccnc2)CCN1CCc1ccccc1 (centres unmarked),-65.2
7,CCO[C@H]1OC(C(=O)N2CCN(Cc3ccccc3)CC2)=C[C@@H](c2cn(C(C)=O)c3ccccc23)[C@@H]1CCCO,-54
8,CCCn1c(NCc2ccc(C)o2)nc2ccccc21,-24.1
9,O=[N+]([O-])c1ccc(-n2nncc2-c2ccccc2)cc1,-29.4
10,Brc1ccc2nc(N3CCCC3)sc2c1,13
11,O=C(NCCC1=CCCCC1)c1ccc(-n2cncn2)c([N+](=O)[O-])c1,-22.5
12,Cc1ccc(Cn2ccsc2=NC(=O)COC(=O)C(C)C)cc1,-15.3
13,CCOc1ccc(/C=C(\C)C(=O)c2c(C)cc(C)[nH]c2=O)cc1,5.24
14,CCOc1ccc(OCCOCCN2CCOCC2)cc1.O=C(O)C(=O)O,0.827
15,COc1ccccc1/C=N/NC(=O)CC(=O)NCc1ccccc1,-2.25
16,CCOc1ccc(C(O)Cn2c(=N)n(CCN3CCCCC3)c3ccccc32)cc1.Cl (centres unmarked),-77.2
17,CCOC(=O)C1CCCN(Cc2cccc(Cl)c2)C1 (centres unmarked),-8.02
18,COc1cccc(CNC(=O)COc2ccc(C(=O)c3ccccc3)cc2)c1,-11.7
19,O=C(CSc1nc2ccccc2c2nc3ccccc3n12)NCc1ccco1,-8.55
20,O=C(CSc1ccc2nnc(-c3cccnc3)n2n1)N1CCOCC1,-25
21,O=[N+]([O-])c1cc(Cl)ccc1NCCc1ccccn1,-16.8
22,O=C(N/N=C\c1cccc(F)c1)c1ccc(-c2ccccc2)cc1,27
23,Cn1c(O)c(N=Nc2nc(-c3ccccc3)cs2)c2ccccc21,-6.78

row,SMILES,"hERG current change (%, negative = inhibition) at 10uM [%]"
1,COc1ccc(C(=O)Nc2ccnn2C2CCN(CC3CC=CCC3)CC2)cc1 (centres unmarked),-37.4
2,COc1ccc(-n2c(Cc3cccn3C)nnc2SCC(=O)N2CCCc3ccccc32)cc1,-13.9
3,CCOC(=O)CCNC(=O)Nc1cc2nc(C)n(Cc3cccc(Cl)c3)c2nc1C,4.33
4,ClCc1nc2ccccc2n1Cc1ccccc1,10.6
5,Cc1c(NC(=O)COc2c(F)c(F)c(F)c(F)c2F)c(=O)n(-c2ccccc2)n1C,0.328
6,COc1ccccc1C(=O)NC(CCSC)C(=O)NCC(c1cccs1)N(C)C (centres unmarked),2.41
7,Cc1cc(=O)[nH]c(N/N=C/c2sccc2C)n1,-1.84
8,CCOC(=O)Cn1ccc(NC(=O)COc2ccc(F)cc2F)n1,-2.52
9,CCO[C@H]1OC(C(=O)O)=C[C@@H](c2cn(C(C)=O)c3ccccc23)[C@@H]1CCCO,18.2
10,CCN1CCN(c2nc3c(c(=O)[nH]c(=O)n3C)n2Cc2ccccc2)CC1,-27.7
11,CCCSc1nnc(-c2cccc(S(=O)(=O)N(C)C)c2)n1-c1cc(OC)ccc1OC,-68.2
12,CCN1CCCC1CNc1ncnc2c1[nH]c1ccc(F)cc12 (centres unmarked),-76.6
13,O=C(NCCC1=CCCCC1)c1ccc(F)cc1,-9.04
14,Cc1ccc(S(=O)(=O)N2CCCN(C(=O)c3ccc(-n4cccn4)cc3)CC2)cc1,-74.2
15,COc1cc([N+](=O)[O-])ccc1NC(=O)NCc1ccco1,10.9
16,CCn1cc(C2N3CC4(C)CN2CC(C)(C3)C4=O)c2ccccc21 (centres unmarked),7.47
17,CCCCn1c(C)cc2cc(O)ccc21,-16.8
18,CCn1c(CNC(=O)c2ccc(OC)c(OC)c2)nnc1SCC(=O)Nc1ccccc1,-21.5
19,COc1ccc(/C=N/NC(=O)CSc2ccccn2)cc1OC,2.42
20,CCOC(=O)C1CCN(Cc2cn[nH]c2-c2ccccc2)CC1.O=C(O)C(=O)O,-9.8
21,O=C(NNc1nc2c(F)cc(F)cc2s1)c1ccccc1,8.87
22,COc1cc(/C=N/NC(=O)CN2CCOCC2)ccc1OCc1ccccc1,5.45
23,COc1ccc(CCNC(=O)C2CCN(C(=O)c3ccccc3)CC2)cc1,2.13

row,SMILES,"hERG current change (%, negative = inhibition) at 10uM [%]"
1,Cc1ccc(C(=O)Nc2cc(C(F)(F)F)ccc2-n2cncn2)o1,-9.88
2,Cc1cc(C)cc(NC(=O)Cn2c(-c3ccccc3Cl)nc3ccccc32)c1,5.5
3,Cc1nnc(SCC(=O)NC2CCCc3c2cnn3-c2ccccc2F)o1 (centres unmarked),20.5
4,Cn1cc(/C=C(\C#N)C(=O)Nc2cccc([N+](=O)[O-])c2)c2ccccc21,28.4
5,Cc1cc(N2CCOCC2)nc2ccc(NC(=S)N3CCN(Cc4ccccc4)CC3)cc12,-33.6
6,COCCCNCCCCOc1cccc(Br)c1.O=C(O)C(=O)O,-19.3
7,CSc1ccccc1NC(=O)CN1CCCCC1,8.96
8,O=C(Nc1ccc(N2CCOCC2)c(Cl)c1)c1ccc2c(c1)OCCO2,-0.379
9,CCOc1ccc(NC(=O)CCN2C(=O)CSc3ccccc32)cc1,-25.3
10,Cc1cccc2nc(CSc3nc4[nH]ncc4c(=O)n3-c3cccc(Cl)c3)cc(=O)n12,-23.3
11,CCOc1ccc(S(=O)(=O)n2nnc3ccccc32)cc1C,14.6
12,Cc1ccc(C(=O)Nc2nc3ccccc3n2CCN2CCCC2)cc1,-53.8
13,COc1ccc(N=C2NC(=O)CS2)c([N+](=O)[O-])c1,11.4
14,COc1ccccc1CNC(=O)C1CCN(c2ncnc3c2nc2n3CCCCC2)CC1,6.69
15,Cc1cc(C)c(C(=O)N(C)CC2CCCN(CCc3ccccc3F)C2)o1 (centres unmarked),-70.4
16,Cc1ccc2nc(N(CCCN(C)C)C(=O)COc3ccc(Cl)cc3)sc2c1.Cl,-8.71
17,Cc1ccc(C(=O)NCC2CCCO2)o1 (centres unmarked),7.49
18,C=CCN(CC=C)C(=O)C(=O)c1cc(C)n(-c2ccc([N+](=O)[O-])cc2)c1C,-63.4
19,CCn1cc(C(=O)N2CCn3c(nc4ccccc43)C2)c(=O)c2ccc(C)nc21,-12.4
20,Cc1ccccc1OCc1nc(-c2ccc(NC(=O)c3ccco3)cc2)no1,5.41
